Laboratory results taken from PubChem BioAssay AID1492 (National Center for Advancing Translational Sciences (NCATS), 2009).
Results filed as inconclusive are left out. A number with no mark means an inactive call. Active and inactive are the calls of the source. The call rests on the fitted dose curve; in most records, active means well fitted inhibition curve with a large enough effect; inconclusive means small, poorly fitted or top-dose-only effect; inactive means flat fitted curve, though single readings scatter.

target: Muscarinic acetylcholine receptor M1 (Rattus norvegicus) (UniProt P08482); assay: Counterscreen Concentration-Response Assay for Antagonists of the Neuropeptide S Receptor: Muscarinic Receptor Calcium Signal Transduction.; conditions: CHO-M1 cells, carbachol-induced calcium fluorescence, FDSS; series mostly up to 20.2 µM; activity, negative = inhibition: at the top concentration
Excerpt: NIH Chemical Genomics Center [NCGC] NIH Molecular Libraries Probe Production centers Network [MLPCN] MLPCN Grant: X01-DA026210-01 Assay Submitter (PI): Heilig, Markus Alexander NCGC Assay Overview: Neuropeptide S receptor (NPSR), previously known as GPR154, is a recently de-orphanized G protein coupled receptor. Its endogenous ligand is the 20 amino acids peptide Neuropeptide S (NPS). […] NPS and its receptor are found in various tissues. Specifically they are highly expressed in brain areas that have been implicated in modulation of arousal, stress and anxiety. Central administration of NPS in mice produces an unusual profile of activity by inducing wakefulness and arousal, while at the same time suppressing anxiety. Therefore, NPSR may represent a novel drug target for the treatment of sleep and anxiety disorders. To identify NPSR antagonists, we developed a cell-based assay with transfected NPS receptor. NPS can stimulate the production of cAMP as well as release intracellular calcium in Chinese hamster ovary cells stably expressing NPS receptor. This change in intracellular calcium can be detected using a calcium indicator dye on a calcium imaging plate reader system (FDSS). To validate the specific action of compounds on the NPS receptor, a counterscreen was developed that tests compounds' antagonism of M1 muscarinic receptor stimulation by carbachol. The protein, gene and taxonomy linked to this assay refer to Rattus norvegicus, but Chinese Hamster ovary cells were actually used.
NCGC Assay Protocol Summary: A Chinese hamster ovary (CHO) cell line stably expressing muscarinic acetylcholine M1 receptor (CHO-M1) was obtained from ATCC and maintained in F-12 Kaighn's media (Invitrogen, Carlsbad, CA, 21127) supplemented with 10 % FBS, 100 units/ml penicillin, 100 ug/ml streptomycin and 250 ug/ml geneticin at 37C, 5% CO2 in a humidified atmosphere. Before the assay, aliquots of cells were frozen and stored at -135C. The assay was performed on a FDSS-7000 kinetic plate reader in 1536-well format. The maximums of kinetic fluorescence responses were converted into text files using the instrument's software data export utility. […] AC50 values were determined from concentration-response data modeled with the standard Hill equation. CHO-M1 1536-well FDSS assay protocol: (1) Frozen CHO-M1 cells were thaw, washed once with fresh media and resuspended in F-12 Kaighn's media supplemented with 10 % FBS, 100 units/ml penicillin and 100 ug/ml streptomycin. Cells were plated at 3 ul/well (1200 cells) to black, clear-bottom, tissue-culture treated 1536-well plates, and then cultured at 37C, 5 % CO2 for 16 to 30 hours. (2) Add 3 ul of calcium dye (from High Performance PBX Calcium Assay Kit, BD Biosciences). The calcium dye was prepared according to the manufactory's instruction. (3) Incubation at 37C, 5 % CO2 for 60 min. (4) Add 23 nl/well of compound in DMSO solution. The final titration for each compound was between 0.6 nM and 46 uM. (5) Load plates to FDSS-7000. The following steps were performed on FDSS-7000. (6) Record fluorescent background (Ex 480 nm, Em 520-560 nm) for 10 s. (7) Add 2 ul of stimulation reagent (1X HBSS buffer, 0.1% BSA, 60 nM carbachol). Record antagonist response (Ex 480 nm, Em 520-560 nm) for 180 s. Keywords: MLSMR, MLPCN, NIH Roadmap, qHTS, NCGC, NPS, Neuropeptide S Antagonists

Compound	activity, negative = inhibition [%]	Potency
C=CCOc1c(Cl)cc(CNc2ccc(N(C)C)cc2)cc1OC	7.52	
Cn1c(COc2ccccc2)nnc1SCc1cc(=O)[nH]c2ccccc12	-0.776	
O=C(O)CCCCCNc1nc(=S)[nH]c2ccccc12	-7.08	
Cn1c(C(=O)NCCN2CCc3ccccc3C2)cc2c(=O)[nH]c3ccccc3c21	4.13	
COc1ccc(-c2cc(N)n(S(=O)(=O)c3c(F)c(F)c(F)c(F)c3F)n2)cc1OC		11.2 µM (active)
Brc1ccc(CSc2ncn[nH]2)cc1	-10.8	
COc1ccc(N=C2S/C(=C\c3ccc(N4CCOCC4)o3)C(=O)N2CCc2c[nH]c3ccccc23)cc1		5.01 µM (active)
CCn1cc(C(=O)NCC2CCCO2)c(=O)c2cc(S(=O)(=O)N3CCCCCC3)ccc21 (configuration not stated)	20.3	
Nn1c(COc2ccccc2)nnc1SCc1cc(=O)[nH]c2ccccc12	3.18	
CC1CCCc2sc3nc(N4CCN(CCO)CC4)n4ncnc4c3c21 (configuration not stated)	17.7	
COc1cccc(C(=O)/C=C/Nc2ccc(S(=O)(=O)Nc3cccc(C(C)=O)c3)cc2)c1	-19.1	
O=C1Nc2ccc(S(=O)(=O)N3CCCC3C(=O)O)c3cccc1c23 (configuration not stated)	0.459	
Cc1nn(C(=O)c2cccs2)c(N)c1-c1ccccc1	5.89	
CC1CCN(S(=O)(=O)c2ccc(C(=O)Nc3sccc3C(N)=O)cc2)CC1	-2.17	
COc1ccc(NC(=O)/C(Cl)=C(/Cl)S(=O)Cc2ccc(C)cc2)cn1 (configuration not stated)		10 µM (active)
COc1ccccc1-c1nnc(SC2CCc3ccccc3NC2=O)s1 (configuration not stated)	-0.169	
O=C(COC(=O)c1ccccc1C(=O)c1ccc(Cl)c([N+](=O)[O-])c1)NC1CCCCCC1		4.47 µM (active)
COCCCn1c(SCc2cc(=O)[nH]c3ccccc23)nnc1-c1ccco1	-8.77	
C(=C\c1ccccc1)/C=N/N1CCN(c2ccccn2)CC1	8.26	
O=C(O)c1cccc(Nc2ncnc3ccccc23)c1	-12.1	
O=C(/C=C/c1ccco1)NC(=S)Nc1cccc(-c2nc3ccccc3o2)c1	-7.11	
O=C1CC(NCc2ccncc2)C(=O)N1c1ccccc1 (configuration not stated)	7.55	
CCOc1ccc(N2C(=O)CC(NCCc3ccncc3)C2=O)cc1 (configuration not stated)	9.94	
O=C(CSc1n[nH]c(-c2cccnc2)n1)Nc1ccnc2ccccc12	3	
COc1ccc(N(CC(=O)Nc2cccc(SC)c2)S(C)(=O)=O)cc1Cl	7.48	
O=c1cc(CNCCCO)c2ccccc2[nH]1	6.24	
C=CCNC(=O)/C(C#N)=C/c1cn(-c2ccccc2)nc1-c1ccc(OC)c([N+](=O)[O-])c1	-10.9	
